# Measured values from PubChem BioAssay (Tox21).
# Inconclusive results are not listed. Activity calls are given as the source filed them. Calls follow the shape of the full dose curve.
# Experiment: p53 small molecule agonists, cell-based qHTS assay with rat liver microsomes: qHTS cell viability counter screen (AID 1963580); also: nearly all actives have a fitted effect of over 45% in size
# Details: p53RE-bla HCT-116 + rat microsomes, ATP viability, 16 h; series mostly up to 66 µM; activity change, negative = cytotoxicity: at the top concentration
# Source text: National Center for Advancing Translational Sciences [NCATS]
# Division of Preclinical Innovation [DPI]
# U.S. Environmental Protection Agency [EPA]
# National Institutes of Environmental Health Sciences [NIEHS]
# National Toxicology Program [NTP]
# U.S. Food and Drug Administration [FDA]
# p53, a tumor suppressor protein, is activated following cellular insult, including DNA damage and other cellular stresses. The activation of p53 regulates cell fate by inducing DNA repair, cell cycle arrest, apoptosis, or cellular senescence. The activation of p53, therefore, is a good indicator of DNA damage and other cellular stresses. The CellSensor p53RE-bla HCT-116 cell line contains a stably integrated beta-lactamase reporter gene under control of the p53 response elements. The activation of the reporter gene under culture conditions can be detected by fluorescence intensity. This cell line was used to screen the Tox21 10K compound library in the condition of presence of rat liver microsomes and to identify agonists that activate the p53 signaling pathway after in vitro metabolic activation (Ooka et al., Archive of Toxicology 96:1975-1987, 2022). The cytotoxicity of the Tox21 compound library against the p53 RE-bla HCT-116 cell line was tested in parallel by measuring the intra cellular ATP content in the same wells.
# Tox21 Assay Protocol Summary:
# The p53RE-bla cells were dispensed at 4,000cells/3ul/well in 1536-well black-clear bottom plates. After the assay plates were incubated at 37 C, 5% CO2 incubator for 5 hours, 23 nL of compounds dissolved in DMSO, positive controls or DMSO only was transferred to the assay plate. Following compound addition, 3 uL of rat liver microsomes (Molecular Toxicology, Boone, NC) at final concentration of 0.5 mg/mL and 1uL of B-Nicotinamide adenine dinucleotide 2'-phosphate (NADPH) at final concentration of 0.5 mg/mL were transferred to the assay plate. The plates were incubated at 37 C for 16 hours. 1 uL of LiveBLAzer detection mixture was added to each well and the plates were incubated at room temperature in the dark for 2 h. Fluorescence intensity at 460 and 530 nm emission and 405 nm excitation were measured by an Envision plate reader. For cell viability readout that measures cytotoxicity, 4 ul/well of CellTiter-Glo reagent was added into the assay plates using a Flying Reagent Dispenser. After 30 min incubation at room temperature, the luminescence intensity in the plates was measured using a ViewLux plate reader.
# % is scaled to controls: 0 for no effect and ±100 for the full control effect; potency is read from the fitted curve at half-maximal effect.
Structure (SMILES),"activity change, negative = cytotoxicity",Potency
C=CCCCCCC,-6.2% (inactive),–
N#Cc1ccccc1C#N,0.524% (inactive),–
CCCCCCCCCCCCCCCC(=O)OCC,-8.51% (inactive),–
CCN(CCC#N)c1ccccc1,-4.13% (inactive),–
CCCCC(CC)CN=C(N)NC(N)=NCCCCCCN=C(N)NC(N)=NCC(CC)CCCC (stereo not given),–,17.8 µM (active)
COc1cc(C(=O)NC2CCN(C)CC2)ccc1Nc1ncc2c(n1)N(C1CCCC1)CC(F)(F)C(=O)N2C,–,37.4 µM (active)
CCCCCCCCCCC[C@@H](C[C@@H]1OC(=O)[C@H]1CCCCCC)OC(=O)[C@H](CC(C)C)NC=O,-9.81% [at 30.3 µM] (inactive),–
CCc1c(C)cc(N)c(CC)c1N,-3.21% (inactive),–
C[C@]12CC[C@@H]3c4ccc(O)cc4CC[C@H]3[C@@H]1CC[C@@H]2OC(=O)CCC1CCCC1,–,inactive
CCO[Si](CC(C)C)(OCC)OCC,-2.67% (inactive),–
CCN(CC)CCCN(c1ccccc1)C1Cc2ccccc2C1,1.2% [at 30.3 µM] (inactive),–
c1ccc2c(c1)-c1ccc3ccc4cccc5cc-2c1c3c45,0.442% [at 30.3 µM] (inactive),–
CN[C@H]1CC[C@@H](c2ccc(Cl)c(Cl)c2)c2ccc(S(N)(=O)=O)cc21,-7.87% (inactive),–
C=C1C(C)(C)[C@@]2(Cl)C(Cl)[C@]1(Cl)C(Cl)(Cl)C2(Cl)Cl (stereo not given in full),-8.49% (inactive),–
O=C(O)c1ccc(O)c(O)c1,-0.471% (inactive),–
CC(=O)CC(=O)c1ccccc1,-4.31% (inactive),–
C1C2OC2C2C1C1CC2C2OC12 (stereo not given),-0.137% (inactive),–
CCOC(C)OCC,-7.44% (inactive),–
CCCCCCCCCCCCCCCCCBr,0.54% [at 13.5 µM] (inactive),–
O=C1c2ccccc2C(=O)N1CCc1noc(-c2ccc(CN3CCCCCC3)s2)n1,-5.92% (inactive),–

Structure (SMILES),"activity change, negative = cytotoxicity",Potency
CN(C)c1ccc(N=Nc2ccccc2C(=O)O)cc1,25.8% (inactive),–
CCOC(=O)C(F)(F)F,-0.102% (inactive),–
CC(=O)Oc1ccc2c(c1)CC[C@@H]1[C@@H]2CC[C@]2(C)[C@@H](O)CC[C@@H]12,15.1% [at 30.3 µM] (inactive),–
COCCOC(=O)CC#N,2.46% (inactive),–
CCCCCCCCOC(=O)c1cc(O)c(O)c(O)c1,-22.7% (inactive),–
CCO[Si](CCCS)(OCC)OCC,-1.87% (inactive),–
Cc1nc(N)nc(N)c1-c1ccc(Cl)c(Cl)c1,7.1% [at 30.3 µM] (inactive),–
CC(C)C[C@H](NC(=O)CNC(=O)[C@H](Cc1ccc(O)cc1)NC(=O)[C@H](CO)NC(=O)[C@H](Cc1c[nH]c2ccccc12)NC(=O)[C@H](Cc1cnc[nH]1)NC(=O)[C@@H]1CCC(=O)N1)C(=O)N[C@@H](CCCN=C(N)N)C(=O)N1CCC[C@H]1C(=O)NCC(N)=O (stereo in doubt),2.16% [at 30.3 µM] (inactive),–
S=c1nccc[nH]1,4.32% (inactive),–
CCCCNC(=S)NCCCC,-8.72% (inactive),–
Cc1ccc2ccc(Cl)cc2n1,4.3% [at 30.3 µM] (inactive),–
OCCN1CCOCC1,18% (inactive),–
CCCCCCC(C)OC(=O)COc1nc(F)c(Cl)c(N)c1Cl (stereo not given),-12.1% (inactive),–
CCC1(C)CC(=O)NC1=O (stereo not given),-8.88% [at 30.3 µM] (inactive),–
CC(=O)c1ccc[nH]1,-16.1% (inactive),–
CC/C=C\C/C=C\C/C=C\CCCCCCCC(=O)OCC,-4.37% (inactive),–
CCN(CC)CCOC(=O)C1(C2CCCCC2)CCCCC1,-2.34% [at 30.3 µM] (inactive),–
O=C(Cl)c1c(Cl)cccc1Cl,3.39% (inactive),–
C[C@]12CC[C@H]3C(=CCc4cc(O)ccc43)[C@@H]1CCC2=O,-9.31% (inactive),–
Oc1ccc(Cl)cc1C1CCCC1,-27.5% (inactive),–
